Screens as filed in PubChem.
Sm TGR inh: qHTS Assay for the Inhibitors of Schistosoma Mansoni Peroxiredoxins | actives 3% (n = 360,000) | Schistosoma mansoni thioredoxin glutathione reductase (TGR), Q962Y6 | purified TGR, DTNB reduction, TNB absorbance 405 nm | Potency, µM (top dose mostly 114 µM), hits mostly inhibitors; further: nearly all actives have a fitted effect of over 60% in size
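First, TGR (20 nM dispensed) and NADPH were mixed with compound. Second, a 15 min room-temperature incubation followed. Third, further NADPH and then DTNB were added to start the reaction. Finally, TNB absorbance was monitored kinetically.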
Giardia FBPA inh: qHTS Assay for Inhibitors of Fructose-1,6-bisphosphate Aldolase from Giardia Lamblia | purified Giardia FBPA | actives 0.71% (n = 290,000) | Potency, µM (series often up to 59.6 µM), usual class: inhibitors | A8B2U2; further: nearly all actives have a fitted effect of over 55% in size
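Giardia FBPA (40 nM reagent) was preincubated 10 min at RT with compound (up to 57.5 uM final), then substrate plus GAPDH/TPI/NAD/arsenate coupling system with diaphorase/resazurin was added; resorufin fluorescence (525/598 nm) was read after 20 min.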
AmpC no deterg: qHTS Inhibitors of AmpC Beta-Lactamase (assay without detergent). AmpC nitrocefin hydrolysis, absorbance 480 nm, 0.0001% Triton. Potency, µM (doses to about 57.1 µM), usual class: inhibitors. actives 0.52% (n = 330,000); further: nearly all actives have a fitted effect of over 20% in size
Target sequence (P00811 whole entry, looked up): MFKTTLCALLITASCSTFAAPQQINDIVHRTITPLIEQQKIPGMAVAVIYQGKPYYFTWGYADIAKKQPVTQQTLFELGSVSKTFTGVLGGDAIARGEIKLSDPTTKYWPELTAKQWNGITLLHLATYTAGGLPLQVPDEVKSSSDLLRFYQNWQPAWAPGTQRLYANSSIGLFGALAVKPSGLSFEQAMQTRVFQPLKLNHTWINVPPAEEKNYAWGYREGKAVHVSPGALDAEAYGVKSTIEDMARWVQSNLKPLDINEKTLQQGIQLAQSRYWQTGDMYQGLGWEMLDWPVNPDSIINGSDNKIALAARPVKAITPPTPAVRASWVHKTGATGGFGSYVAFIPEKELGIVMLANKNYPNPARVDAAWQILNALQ
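20 mM phosphate pH 7.0 + 0.01% (detergent screen) or 0.0001% Triton X-100; 5.3 nM AmpC reagent; cpd preinc 15 min RT; nitrocefin (800 uM stock) to start; A480 q20 s × 4 min; Activity was normalised to no-enzyme and no-compound control wells.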
AmpC inh detg: qHTS Inhibitors of AmpC Beta-Lactamase (assay with detergent). Potency, µM (highest dose often 114 µM), hits mostly inhibitors. AID 485294, 2010. actives 0.041% (n = 370,000). AmpC hydrolysis of nitrocefin, absorbance 480 nm, 0.01% Triton; further: nearly all actives have a fitted effect of over 25% in size
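AmpC (5.3 nM in the dispensed reagent) in 20 mM phosphate pH 7.0 with 0.01% (detergent screen) or 0.0001% Triton X-100 was preincubated with compounds for 15 min at room temperature. Nitrocefin was then added from an 800 uM solution, and hydrolysis was followed at 480 nm.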
Hits are given with their value; . = inactive; ? = inconclusive; / = no result shown; ! = not active in a repeat. This is a sample that favours compounds with a hit; in the whole collection about 3.6% have one here. The call rests on the fitted dose curve; in most records, active means well fitted curve in the direction sought with a large enough effect; inconclusive means small, poorly fitted or top-dose-only effect, or another doubt; inactive means no such curve, though single readings can be large; an effect the other way counts as inactive or inconclusive.

SMILES	Sm TGR inh	Giardia FBPA inh	AmpC no deterg	AmpC inh detg
Cc1ccc(CCNc2nc3c(S(=O)(=O)c4ccccc4)nnn3c3ccsc23)cc1	31.6µM	/	/	.
COc1ccc(Nc2nc3ccccc3nc2NS(=O)(=O)c2ccc(Cl)cc2)cc1OC	.	/	/	.
OCC1(CCc2ccccc2)CCN(Cc2ccccc2Cl)CC1	.	.	.	.
CCn1nnnc1NCc1cccn1C	50.1µM	.	.	?
Cc1ccc(S(=O)(=O)NCCCCCC(=O)Nc2cccc(C)c2)cc1	.	.	.	.
Fc1ccc(CSc2ncnc3nc[nH]c23)cc1	.	?	1.6µM	?
COc1ccc(C(C(C(=O)c2ccco2)N2CCOCC2)N2CCOCC2)cc1 (stereo not given)	45µM	.	.	.
CC(=O)c1ccc(-c2ccc(C(=O)NCC3CCCO3)o2)cc1 (stereo not given)	35µM	/	.	?
O=C(/C=C/c1ccco1)NC(=S)NNC(=O)c1ccco1	39.8µM	?	.	.
CSc1nnc(C)c(=O)n1COC(=O)c1cc(Cl)ccc1[N+](=O)[O-]	22.4µM	.	.	.
CCOc1ccccc1N(CC)C(=O)c1cc2c(=O)n(CC)c3ccccc3c2s1	.	/	/	.
COc1cccc(NS(=O)(=O)c2ccc3[nH]cc(C(=O)NCCc4ccc(C)cc4)c(=O)c3c2)c1	.	/	6.31µM	.
O=C(CCC(=O)OCC(F)(F)C(F)F)Nc1ccccc1F	.	.	.	.
C#CCOCCOCCOCCNc1nc(N2CCN(C(=O)[C@H]([C@@H](C)CC)n3cc([C@@H](N)CO)nn3)CC2)nc(N2CCN(C(=O)[C@H]([C@@H](C)CC)n3cc([C@@H](N)CO)nn3)CC2)n1	.	.	.	.
C/C(=N\NS(=O)(=O)c1ccc(Cl)c([N+](=O)[O-])c1)c1cc2ccccc2o1	50µM	.	.	?
c1ccc(CCn2nnnc2CN2CCc3ccccc32)cc1	13µM	.	.	.
COC(=O)c1ccc(CNC(=O)COC(=O)C2CC3C=CC2C3)cc1 (stereo not given)	.	.	.	.
Cc1ccc(N(Cc2cccs2)C(=O)c2ccccc2)cc1	.	/	/	.
Cc1ccccc1-c1noc(CCC(=O)NCc2ccco2)n1	28.2µM	.	.	.
NS(=O)(=O)c1ccc(NC(=S)Nc2ccc(F)c(F)c2)cc1	25.1µM	?	.	.
Cc1ccc(C2=CC(C)(c3ccc(C)cc3)Nc3nc(C(F)(F)F)nn32)cc1 (stereo not given)	.	.	.	.
COC(=O)C1=C(C)OC(N)=C(C#N)C1c1cccnc1 (stereo not given)	?	?	.	.
COCCN(C(=O)c1ccco1)c1nc(-c2ccccc2)cs1	63µM	.	.	.
COc1ccc(-c2onc(C)c2-c2ccccc2)c(O)c1	.	.	.	.
O=C(Nc1cccc(-c2ccc(N3CCOCC3)nn2)c1)c1ccccc1	.	/	?	?
SMILES	Sm TGR inh	Giardia FBPA inh	AmpC no deterg	AmpC inh detg
Cn1c(Cc2ccc3c(c2)OCO3)nnc1SCC(=O)N1CCc2ccccc2C1	44.7µM	.	.	.
O=c1c(C(c2ccccc2)c2c(O)nc3n(c2=O)CCCS3)c(O)nc2n1CCCS2	4.47µM	.	.	.
NC(=O)c1ccc(-n2c(CCC(=O)O)ccc2-c2cccs2)cc1	2µM	.	.	?
Cc1cccc(Oc2ncnc3onc(C)c23)c1	.	.	0.79µM	.
CCN1C(C(=O)c2ccccc2)=C(OC(=O)COc2ccccc2)c2ccccc2S1(=O)=O	16µM	/	/	.
N#Cc1ccncc1S(=O)c1ccc(Cl)cc1 (stereo not given)	.	.	.	.
COc1ccccc1CNC(=O)CSc1nnc2c(n1)[nH]c1ccc(F)cc12	.	.	.	.
COCCN=C1N[C@@H](c2ccccc2)C(C(=O)OC)=C(C)N1Cc1ccccc1	22.4µM!	.	.	?
C=C[C@@]1(C)CC(=O)[C@]2(O)[C@@]3(C)[C@H](O)CCC(C)(C)[C@@H]3[C@H](O)[C@H](OC(C)=O)[C@@]2(C)O1	/	.	/	/
CNC(=O)CSc1nc2nc(C)cc(C)n2n1	.	.	.	.
C#CCOCCOCCOCCNc1nc(N2CCN(C(=O)[C@H]([C@@H](C)CC)n3cc([C@@H](N)Cc4ccc(O)cc4)nn3)CC2)nc(N2CCN(C(=O)[C@H](CCCCN)n3cc([C@@H](N)CC(C)C)nn3)CC2)n1	13µM	.	.	.
Cc1ccc(C(=O)/C=C/c2ccco2)c(O)c1	44.7µM	.	.	.
CN(C)S(=O)(=O)c1ccc(C(=O)Nc2nnc(-c3ccc4c(c3)CCCC4)o2)cc1	.	?	2.82µM	?
COc1ccc(C2=NN3C(C2)c2ccccc2OC32C(=O)N(C)c3ccccc32)cc1 (stereo not given)	40µM	.	.	.
CC(=O)c1ccc(NC(=S)NCCc2ccc(S(N)(=O)=O)cc2)cc1	39.8µM	.	.	.
CCCSc1ncc(Cl)c(C(=O)NCc2ccc(C)cc2)n1	.	/	/	.
COc1ccc(N=C/C=C2\C=C(c3ccccc3)OC(C)(C)O2)cc1	39.8µM	.	.	?
COc1ccc(CCNC(=O)COc2cc(O)c3c(c2)OC(C)(C)CC3=O)cc1OC	.	.	.	.
NN1C(=O)/C(=C\c2ccco2)SC1=S	11.2µM	6.29µM	.	.
[N-]=[N+]=CC(=O)C(c1ccccc1)(c1ccccc1)c1ccccc1	.	.	.	.
O=C(c1ccco1)N1CCN(c2ncnc3sc4c(c23)CCC4)CC1	11µM	.	.	.
COc1ccc(Cl)cc1NC(=O)C(C)N(C)Cc1cccc(Cl)c1Cl (stereo not given)	.	.	.	?
COc1cc(/C=N/NC(=O)CC2(C)OCCO2)cc(Br)c1O	.	.	.	.
CCc1ccccc1NC(=O)CCc1nc(-c2cccs2)no1	.	.	.	.
Cc1ccc2sc(NNC(=O)c3cc(=O)c4ccccc4o3)nc2c1C	.	22µM	.	.
SMILES	Sm TGR inh	Giardia FBPA inh	AmpC no deterg	AmpC inh detg
C(=N\Nc1nncc2ccccc12)/c1ccccn1	.	.	.	.
Cc1c(NC(=O)c2ccc(NC(=O)C3CC3)cc2)cccc1C(=O)O	.	.	.	.
Cc1cccc(-c2noc(-c3ccccc3C(=O)NCc3ccco3)n2)c1	22.4µM	.	.	.
CC(C)(C)OC(=O)NCc1ccc(CNC(=O)c2nc[nH]c2C(=O)N2CCN(c3ccccc3)CC2)cc1	.	/	.	.
CCN(CCn1cccn1)Cc1nc(Cc2cccc(F)c2)no1	.	.	.	.
CC(OC(=O)CNC(=O)c1ccc(Cl)cc1)C(=O)NC1CCCCC1C (stereo not given)	.	/	.	?
CC(C)c1nnc(NC(=O)CCS(=O)(=O)c2ccccc2)s1	17.8µM	.	.	.
CCN(CC)c1ccc(NS(=O)(=O)c2cc3[nH]c(=O)c(=O)[nH]c3cc2C)c(C)c1	35.5µM	/	/	.
C#CCOCCOCCOCCNc1nc(N2CCOCC2)nc(N2CCN(C(=O)[C@H](CCC(=O)O)n3cc(C(N)[C@H](C)CC)nn3)CC2)n1 (stereo not given in full)	20µM	.	.	.
